High-throughput results (PubChem)
Compounds with a hit are over-represented: about 3.9% of the library has one in this group of screens.
ALR H2O2 inh = human ALR oxidase inhibition via reduced H2O2. P55789. hit rate 3.8% among 290,000. purified ALR, DTT oxidation, H2O2 HRP-luminol luminescence. inhibition, % (test concentration not listed);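 active = mean replicate inhibition above about 79%, with every replicate also reaching it, limit read from the data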
Target sequence (P55789 whole entry, looked up): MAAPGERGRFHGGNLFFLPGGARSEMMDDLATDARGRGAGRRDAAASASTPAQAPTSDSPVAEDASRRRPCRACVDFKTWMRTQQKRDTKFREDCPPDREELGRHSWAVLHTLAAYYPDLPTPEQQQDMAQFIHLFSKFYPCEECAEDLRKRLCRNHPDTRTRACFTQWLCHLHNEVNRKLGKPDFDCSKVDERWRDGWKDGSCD
UBC9 SUMO inh = blocks human SUMOylation mediated by UBC9; hit rate 0.36% among 290,000; AID 2006; inhibition, % at 35 µM; P63279; HTRF SUMOylation assay, SAE1/SAE2 + UBC9, in vitro; in the data active = inhibition above about 50%, passing the limit was not always enough
Target sequence (P63279 whole entry, looked up): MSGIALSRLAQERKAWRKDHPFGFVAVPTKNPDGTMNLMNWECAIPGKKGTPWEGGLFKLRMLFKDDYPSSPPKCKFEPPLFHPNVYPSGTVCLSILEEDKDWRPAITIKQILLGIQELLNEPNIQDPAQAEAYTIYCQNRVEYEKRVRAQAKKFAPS
H9c2 protect = modulators protecting cardiomyocytes from myocardial damage. H9c2 cardiomyocytes, H2O2 injury protection, ATPLite, 2 h. protection from H2O2 cell death, % at 20 µM. hit rate 0.63% among 360,000. AID 588492;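 active = compounds giving at least 50% protection of heart cells from peroxide-induced death in the single-dose screen, raw or plate-pattern-corrected value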;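 also: 0% = DMSO wells with peroxide and 100% = DMSO wells without peroxide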
NTR1 agonist = agonists of human neurotensin receptor NTR1. NTR1-U2OS beta-arrestin-GFP spot imaging, agonist mode. AID 493036. P30989. hit rate 0.17% among 330,000. activation, % at 20 µM;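 active = activation at or above 40% of the spot to cytoplasm intensity ratio, with at least 20 cells analyzed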;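 also: 0% = DMSO without peptide and 100% = 100 nM NTR1 peptide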
* = called active by the depositor; . = not tested or not shown.

SMILES | ALR H2O2 inh | UBC9 SUMO inh | H9c2 protect | NTR1 agonist
COc1cc(CNC(=O)Nc2cccn3nc(COCCO)nc23)cc(OC)c1OC | . | . | 7.6 | .
CN(C)c1ccc(/C=C(/NC(=O)c2ccccc2Cl)C(=O)NCCN2CCOCC2)cc1 | 88.5* | . | 1.9 | 0.0
Cn1c(=O)c2c(nc3n2CC(O)CN3c2ccc(O)cc2)n(C)c1=O (stereo not given) | 99.3* | 7.5 | 5.5 | -0.1
O=C(O)CN1C(=O)/C(=C/c2ccccc2Cl)Oc2ccccc21 | 4.4 | 29.8 | 2.8 | -1.6
COc1ccc(OC)c(NC(=O)CS(=O)(=O)Cc2nc(-c3ccccc3C)oc2C)c1 | -2.3 | 3.3 | -5.9 | 10.1
CCCC(C)NC(=O)Cc1ccc(Br)cc1 (stereo not given) | 94.6* | 12.8 | -1.6 | 0.5
COc1ccnc(N=CNOCc2cccc(C(F)(F)F)c2)c1C#N | 4.5 | -5.0 | 2.7 | 6.8
CCc1ccc(NC(=O)CSc2nc(=O)n(CCCN3CCOCC3)c3c2CCC3)cc1 | 97.7* | . | -2.8 | -0.5
Clc1ccc(CSc2snnc2-c2ccccc2)cc1 | -7.7 | -0.4 | -8.2 | -0.7
O=C(O)CN1C(=O)/C(=C/c2cccc(Cl)c2)Oc2ccccc21 | 80.5* | 28.6 | -5.2 | 1.5
Cc1nnc2sc(SCC(=O)Nc3cccc(Cl)c3)nn2c1=O | 98.1* | -3.4 | -1.9 | -0.4
Cn1c(=O)cc(OCC(=O)N2CCCc3ccccc32)c2ccccc21 | -4.3 | 13.6 | 37.8 | 0.7
Cc1ccc(C2=NN=C(NC(=O)CSc3nncn3C)SC2)cc1 | 99.5* | -9.7 | -13.5 | -0.4
Cn1cnc(C(=O)NCc2ccc(CNC(=O)OC(C)(C)C)cc2)c1C(=O)NCc1ccc(CNC(=O)OC(C)(C)C)cc1 | -0.6 | . | -9.0 | 2.3
O=C(O)/C=C/C(=O)Nc1ccccc1C(=O)OCC(=O)c1ccc2c(c1)OCCO2 | 87.9* | 8.6 | -28.1 | -0.9
O=C1c2ccccc2C(=O)N1N(c1ccccc1)c1ccccc1 | . | . | -2.1 | .
CCCCc1cc(=O)oc2c(CN(C)C)c(O)ccc12 | 93.8* | 35.7 | 5.1 | -1.2
O=C(NC1CCCCC1)c1sc(=S)n2c1[nH]c(=O)c1ccccc12 | 96.9* | 23.9 | -11.7 | 2.4
Nc1nccnc1C(=O)OCC(=O)C12CC3CC(CC(C3)C1)C2 | 1.2 | . | -1.2 | -0.6
CC(C)C[C@H](NC(=O)OC(C)(C)C)c1nnc(SCC(=O)Nc2ccc(Br)cc2)o1 | -5.5 | 5.8 | -12.7 | 10.6
Cc1cc(=O)[nH]c(N2CCCNCC2)n1 | 1.9 | 5.6 | 4.8 | 1.4
CCOC(=O)C1CCN(C(=O)CN(Cc2ccc(Cl)cc2)S(C)(=O)=O)CC1 | 0.5 | 0.1 | 8.2 | 0.6
COc1cc(OC)c2c3c(c(C4CCCCC4)nc2c1)CCCC3 | . | . | 0.9 | .
CCOC(=O)c1nnc(-c2cccs2)nc1Oc1ccc(Cl)cc1 | 91.9* | 19.7 | -6.7 | 6.4
COc1cc(/C=N/Nc2nc3ccccc3[nH]2)ccc1O | 99.8* | -11.6 | 3.4 | -0.3
SMILES | ALR H2O2 inh | UBC9 SUMO inh | H9c2 protect | NTR1 agonist
CCc1ccc2c(CN3CCc4ccccc43)cc(=O)oc2c1 | -1.5 | 10.7 | -2.8 | 3.5
O=S(=O)(c1ccc(-c2cnc(C3CC3)o2)cc1)N1CCN(c2ccccc2)CC1 | -1.5 | -4.8 | -14.0 | 3.5
O=C(NC1CCCCCC1)C1CCCN1S(=O)(=O)c1cccc2cccnc12 (stereo not given) | 96.5* | 24.2 | 4.3 | -0.9
O=S(=O)(NC1=NCCCCC1)c1ccc2sc(NS(=O)(=O)c3ccc4ccccc4c3)nc2c1 | 87.2* | -41.1 | 1.4 | 2.6
O=C1CCc2cc(S(=O)(=O)N3CCC(C(=O)Nc4nccs4)CC3)ccc2N1 | -16.1 | 3.4 | 2.2 | 1.8
O=C(O)CSc1c(-c2ccccc2)[nH]c2ccccc12 | 97.5* | 7.7 | 0.7 | -1.3
CCCSc1nc2c([nH]1)c(=O)n(C)c(=S)n2C | . | . | 2.8 | .
COc1ccc(CCN(C)Cc2ccc(OCc3ccccc3)c(OC)c2)cc1OC | 99.3* | -18.6 | -4.0 | -0.2
Cc1ccc(CCNC(=O)C2CCN(S(=O)(=O)c3cccc4cccnc34)CC2)cc1 | 4.0 | . | 11.7 | 1.4
CC(Oc1cccc(Cl)c1)C(=O)Nc1nc(-c2ccccn2)cs1 (stereo not given) | -2.1 | . | 50.1* | 9.2
COc1ccc(N2CC(C(=O)Nc3ccccc3C(=O)NCc3ccco3)CC2=O)cc1 (stereo not given) | . | 4.5 | -1.2 | -0.4
Cc1[nH]c(=S)sc1Cc1ccc(Cl)c(Cl)c1 | 96.2* | -3.0 | . | -0.4
Cc1ccc(NC(=O)CSc2nnc3n2CCCCC3)cc1 | . | -11.8 | 3.3 | 2.2
CCOC(=O)/C(=N/Nc1ccccc1OC)N1CCCc2ccccc21 | 71.3 | -11.1 | -8.3 | 1.3
